This is a sample that favours compounds with a hit; in the whole collection about 6.3% have one here.
MPTP inh = blocks calcium-induced mitochondrial swelling; 1.4% of 360,000 active; isolated mouse mitochondria, Ca2+ swelling absorbance, 30 min; inhibition, % at 10 µM;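 active means inhibition of 50% or more, scaled per plate between neutral and stimulator controls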
tim10-1 inh = growth inhibitors of tim10-1 mutant yeast | S. cerevisiae tim10-1 ts strain growth, BacTiter-Glo, 24 h | inhibition, % at 20 µM | 2.2% of 330,000 active | AID 463190;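 active means inhibition of at least 40%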;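 further: mutant grown at 25 °C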
Mdm2-MdmX inh = inhibitors of human Mdm2/MdmX interaction; O15151+Q00987; SaOS-2 split-luciferase Mdm2/MdmX complementation, luminescence; inhibition, % at 8 µM; 3% of 330,000 active; AID 485346;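 active means inhibition of at least 50% at 8 µM in the primary screen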
Target sequence (O15151 whole entry, looked up): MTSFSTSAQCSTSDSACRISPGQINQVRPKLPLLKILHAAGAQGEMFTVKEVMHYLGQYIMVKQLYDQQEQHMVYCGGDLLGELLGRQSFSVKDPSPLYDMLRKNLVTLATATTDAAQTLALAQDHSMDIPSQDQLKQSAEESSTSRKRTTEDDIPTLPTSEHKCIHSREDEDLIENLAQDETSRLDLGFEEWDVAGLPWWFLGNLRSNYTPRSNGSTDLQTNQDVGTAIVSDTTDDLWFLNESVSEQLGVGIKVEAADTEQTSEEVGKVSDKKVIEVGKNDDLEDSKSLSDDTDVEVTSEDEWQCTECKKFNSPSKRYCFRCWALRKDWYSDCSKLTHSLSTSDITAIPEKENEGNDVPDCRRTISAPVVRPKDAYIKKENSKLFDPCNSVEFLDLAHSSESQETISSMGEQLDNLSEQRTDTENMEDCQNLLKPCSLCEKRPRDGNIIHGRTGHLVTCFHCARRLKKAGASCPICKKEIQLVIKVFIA
Target sequence (Q00987 whole entry, looked up): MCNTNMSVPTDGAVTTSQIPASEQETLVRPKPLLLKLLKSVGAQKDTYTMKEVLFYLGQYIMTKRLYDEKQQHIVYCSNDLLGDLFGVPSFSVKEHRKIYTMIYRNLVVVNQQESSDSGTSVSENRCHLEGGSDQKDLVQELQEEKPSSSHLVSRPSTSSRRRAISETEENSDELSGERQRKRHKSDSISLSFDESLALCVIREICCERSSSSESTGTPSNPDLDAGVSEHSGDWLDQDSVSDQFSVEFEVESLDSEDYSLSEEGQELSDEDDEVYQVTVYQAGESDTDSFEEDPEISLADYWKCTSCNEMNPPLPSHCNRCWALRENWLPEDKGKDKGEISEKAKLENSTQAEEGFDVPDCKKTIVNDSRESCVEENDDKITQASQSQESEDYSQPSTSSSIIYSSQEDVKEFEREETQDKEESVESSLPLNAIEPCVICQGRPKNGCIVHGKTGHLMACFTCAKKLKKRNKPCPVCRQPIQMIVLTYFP
tim23-1 inh = tim23-1 yeast growth inhibition. S. cerevisiae tim23-1 growth, BacTiter-Glo luminescence, 24 h. 1.3% of 330,000 active. inhibition, % at 20 µM;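 active means growth inhibition of the mutant yeast at or above 50%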;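 further: temperature-sensitive mutant grown at 25 °C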
TIM10 inh = inhibits growth of TIM10 yeast strain; S. cerevisiae TIM10 strain growth, BacTiter-Glo luminescence, 24 h; inhibition, % at 10 µM; 1.4% of 330,000 active;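 active means inhibition of 40% or more at the single tested concentration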;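 further: wild-type TIM10 isogenic control strain grown at permissive 25 °C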
tim10-1 confirm = confirmation of tim10-1 mutant yeast growth inhibitors; shares compounds with tim10-1 inh; S. cerevisiae tim10-1 ts strain growth, BacTiter-Glo, 24 h; inhibition, % at 20 µM; 56% of 7,400 active; AID 463213;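 active means inhibition of yeast growth at or above a set limit in either of two repeat tests at 20 µM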;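 further: tim10-1 mutant grown at permissive 25 °C to find synthetic lethal compounds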
tim10 confirm = TIM10 yeast growth inhibition, confirmed; shares compounds with TIM10 inh; S. cerevisiae tim10 strain growth, BacTiter-Glo luminescence, 24 h; inhibition, % at 10 µM; 63% of 4,600 active; AID 463215;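 active means inhibition of yeast growth at or above a set limit in either of two replicates at 10 µM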; further: this counterscreen used the strain with wild-type TIM10
Of the large screens only hits and unclear results are named; the others gave an inactive call (follow-up assays come after a bar, where shown).

Cc1ccc(S(=O)(=O)N2CCN(C(=O)COC(=O)CCOc3ccccc3C)CC2)c(C)c1	none
COC(=O)[C@]1(C)N[C@H](CN(C)S(=O)(=O)c2ccc(F)cc2)[C@@H]2C(=O)N(C)C(=O)[C@@H]21	none
CCOC(=O)c1c(N2C(=O)C=CC2=O)sc(C)c1C	tim10-1 inh 47.2, TIM10 inh 76.9 | tim10-1 confirm 44.2 | tim10 confirm 72.2
CCOCCCNC(=S)N1CCN(c2nc(-c3ccc(F)cc3)cs2)CC1	none
CCCCNC(=O)C1(C)CCN1C(=O)c1cc(F)ccc1C (stereo unspecified)	none (no result: tim10-1 inh, Mdm2-MdmX inh, tim23-1 inh, TIM10 inh)
COc1ccc(Nc2nc(-c3ccc4c(c3)NC(=O)CO4)cs2)cc1	TIM10 inh 46.2 | tim10-1 confirm 30.7 | tim10 confirm 46.3
COc1ccc(NC(=O)C2(C)CCN2Cc2ccc(C(C)C)cc2)cc1OC (stereo unspecified)	none (no result: tim10-1 inh, Mdm2-MdmX inh, tim23-1 inh, TIM10 inh)
CCOC(=O)c1sc(NC(=O)CCN2CCCCCC2)c(C(=O)OCC)c1C	tim10-1 inh 60.8, TIM10 inh 44.1 | tim10-1 confirm 51.1 | tim10 confirm 42.7
N/C(=N\OC(=O)Cc1ccc(-c2ccccc2)cc1)c1ccccn1	tim10-1 inh 53.7, TIM10 inh 52.5 | tim10-1 confirm 50.0 | tim10 confirm inactive
O=C(NC12CC3CC(CC(C3)C1)C2)N1CCN(c2nc(-c3ccccc3)cs2)CC1	none
COC(=O)C[C@H]1C=C[C@@H](NS(=O)(=O)c2ccccc2)[C@@H](CO)O1	none (no result: tim10-1 inh, Mdm2-MdmX inh, tim23-1 inh, TIM10 inh)
O=C1/C(=C/c2ccccn2)SC(=S)N1Nc1ncc(C(F)(F)F)cc1Cl	none (no result: tim10-1 inh, Mdm2-MdmX inh, tim23-1 inh, TIM10 inh)
CCOC(=O)c1c(NC(=O)CSc2nnc(-c3ccco3)o2)sc(C(C)=O)c1C	none
O=C(COC(=O)c1ccc([N+](=O)[O-])s1)NC(=O)NCc1ccccc1	tim10-1 inh 69.9, TIM10 inh 70.1 | tim10-1 confirm 51.8 | tim10 confirm 70.7
CC1CCC2C(C1)c1sc(=O)[nH]c1SC2(C)C (stereo unspecified)	tim10-1 inh 51.2, TIM10 inh 41.2 | tim10-1 confirm 40.6 | tim10 confirm 41.0
CCOC(=O)c1ccc(N2C(=O)CC(SCC(=O)Nc3ccc(S(N)(=O)=O)cc3)C2=O)cc1 (stereo unspecified)	tim10-1 inh 51.1, TIM10 inh 41.4 | tim10-1 confirm 45.0 | tim10 confirm 46.5
O=C(NCc1ccco1)c1csc(Nc2ccccc2Cl)n1	tim10-1 inh 52.3, TIM10 inh 42.3 | tim10-1 confirm 42.9 | tim10 confirm 29.7
COc1ccc(S(=O)(=O)NC(=O)C2(C)CCN2C(=O)C2(c3ccc(Cl)cc3)CCC2)cc1 (stereo unspecified)	none (no result: tim10-1 inh, Mdm2-MdmX inh, tim23-1 inh, TIM10 inh)
C[C@H](CO)N1C[C@H](C)[C@H](CN(C)C(=O)Nc2ccccc2F)OCc2cnnn2CCCC1=O	none (no result: tim10-1 inh, Mdm2-MdmX inh, tim23-1 inh, TIM10 inh)
COC(=O)CCCC[C@@H]1O[C@H](CCc2ccccc2)Cc2[nH]c(=S)[nH]c(=O)c21	none (no result: tim10-1 inh, Mdm2-MdmX inh, tim23-1 inh, TIM10 inh)
O=C(/C=C/c1cccc([N+](=O)[O-])c1)c1ccc2c(c1)OCCO2	tim10-1 inh 41.2, TIM10 inh 46.9 | tim10-1 confirm 49.7 | tim10 confirm 46.6
Cc1ccc(S(=O)(=O)NN2C(=O)/C(=C\c3ccc(Cl)cc3)SC2=S)cc1	none
Cc1onc(-c2ccccc2)c1C(=O)O/N=C(\N)c1ccc([N+](=O)[O-])o1	tim10-1 inh 50.4, TIM10 inh 50.8 | tim10-1 confirm inactive | tim10 confirm 48.0
CCn1cc(C(=O)NCCCN2CCCC2)c(=O)c2cc(S(=O)(=O)N3CCc4ccccc4C3)ccc21	none
Cc1ccc2c(=O)n3c(nc2c1)C(Cc1ccc(O)cc1)NC(=O)c1ccc(Cl)cc1-3 (stereo unspecified)	none (no result: MPTP inh)
CCOC(=O)C1CCCN(C(=O)c2ccc(-c3ccc([N+](=O)[O-])cc3)o2)C1 (stereo unspecified)	tim10-1 inh 57.9, TIM10 inh 45.8 | tim10-1 confirm 66.3 | tim10 confirm 57.6
COc1cccc(C(NC(C)=O)c2nc(-c3ccc4ccccc4c3)cs2)c1 (stereo unspecified)	none (no result: tim10-1 inh, Mdm2-MdmX inh, tim23-1 inh, TIM10 inh)
Cc1ccc(S(=O)(=O)CCC(=O)OCC(=O)Nc2cccc(S(=O)(=O)N3CCCCC3)c2)cc1	none (no result: tim10-1 inh, Mdm2-MdmX inh, tim23-1 inh, TIM10 inh)
CCCc1cc(C(N)=O)c(NC(=O)c2cc(C)on2)s1	tim10-1 inh 64.2, TIM10 inh 58.3 | tim10-1 confirm 53.8 | tim10 confirm 53.6
O=C1OCC(CO)(CO)N=C1NNc1ccc(Cl)c(Cl)c1	tim10-1 inh 48.7, TIM10 inh 42.4 | tim10-1 confirm inactive | tim10 confirm 41.0
CN1C2C=CC(=O)C1C1C(=O)N(c3ccccc3)C(=O)C12 (stereo unspecified)	none (no result: tim10-1 inh, Mdm2-MdmX inh, tim23-1 inh, TIM10 inh)
COC(=O)c1c(N2C(=O)CC(Sc3ccccc3C(=O)O)C2=O)sc2c1CCCC2 (stereo unspecified)	tim10-1 inh 46.1, TIM10 inh 45.9 | tim10-1 confirm 47.0 | tim10 confirm inactive
Cc1ccc(NC(NC(=O)c2cccs2)C(Cl)(Cl)Cl)cc1C (stereo unspecified)	tim10-1 inh 53.9, TIM10 inh 58.5 | tim10-1 confirm 44.0 | tim10 confirm inactive
CC(C)c1ccc(N2C(=O)CC(Sc3ncn[nH]3)C2=O)cc1 (stereo unspecified)	tim10-1 inh 45.6, TIM10 inh 69.3 | tim10-1 confirm 51.9 | tim10 confirm 62.5
Cc1cc(N2CCC(C(=O)Nc3ccc(F)cc3)CC2)nc(-c2ccccc2)n1	tim10-1 inh 49.3, TIM10 inh 43.1 | tim10-1 confirm inactive | tim10 confirm inactive
C=C(C)Cn1c(CCn2c3ccccc3c3ccccc32)n[nH]c1=S	none
NC(c1csc(Nc2ccccn2)n1)C1CCCCC1 (stereo unspecified)	none (no result: tim10-1 inh, Mdm2-MdmX inh, tim23-1 inh, TIM10 inh)
CCC(c1nnnn1CCc1ccccc1)N1CCN(c2ccc(OC)cc2)CC1 (stereo unspecified)	tim10-1 inh 41.0, TIM10 inh 43.4 | tim10-1 confirm inactive | tim10 confirm inactive
COc1ccc(C(=O)Nc2ccc(S(=O)(=O)N3CCCCC3)cc2)cc1OC	tim10-1 inh 48.9, TIM10 inh 60.3 | tim10-1 confirm 33.4 | tim10 confirm inactive
Cc1ccccc1NC(=S)Nc1ccccc1	none
CCNC(=O)C1(C)CCN(Cc2ccccc2C#N)C1 (stereo unspecified)	none (no result: tim10-1 inh, Mdm2-MdmX inh, tim23-1 inh, TIM10 inh)
c1ccc(Nc2ncnc3sccc23)cc1	none
CCOC(=O)C1Nc2c(F)cc(C)cc2C2c3ccccc3CC12 (stereo unspecified)	tim10-1 inh 48.8, TIM10 inh 46.4 | tim10-1 confirm 55.3 | tim10 confirm 58.8
COC(=O)c1sc(NC(=O)c2c(F)cccc2F)c(C#N)c1C	tim10-1 inh 45.0, TIM10 inh 41.3 | tim10-1 confirm 37.7 | tim10 confirm inactive
CC1(C(=O)Nc2cnc3ccccc3c2)CCN1C(=O)C/C=C/c1ccccc1 (stereo unspecified)	none (no result: tim10-1 inh, Mdm2-MdmX inh, tim23-1 inh, TIM10 inh)

Compound activity: PubChem, Sanford-Burnham Center for Chemical Genomics
